“And” between values parts separate entries of the source, which are not always exact repeats. Equal entries are not always repeated. Inconclusive results are not listed. The source made the active and inactive calls. Calls follow the shape of the dose curve; as a rule, active = well fitted curve in the direction sought with a large enough effect; inconclusive = small, poorly fitted or top-dose-only effect, or another doubt; inactive = no such curve, though single readings can be large or run the other way.
% is scaled to controls: 0 for no effect and ±100 for the full control effect; potency is read from the fitted curve at half-maximal effect.

The nature of the experiment: qHTS Assay for Identifying Gametocytocidal Compounds (AID 743244).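 As to max response: actives lower the fluorescent signal which means gametocytes are killed.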 The conditions noted are these: P. falciparum 3D7 stage III-V gametocytes, alamarBlue, 72 h; max response: stronger effect = lower value. An excerpt:
Malaria cases and deaths have dropped 50% in 29 countries since 2000 due to the combined effects of long-lasting insecticidal bednets, indoor residual spraying, and artemisinin-based combination therapies (ACTs). This success has raised hopes for malaria eradication and consequently stimulated interest in developing new reagents that block gametocyte transmission such as novel and safe gametocytocidal drugs. However, previous drug development efforts have focused primarily on the asexual parasites that cause symptoms, but not malaria transmission. Consequently, patients can remain infectious for weeks after the clearance of asexual parasites and clinical symptoms. To be transmitted from person to person via a mosquito, the parasites must switch from asexual to sexual development and produce male and female gametocytes. Malaria gametocytes consist of five stages (I, II, III, IV and V). The late stage gametocytes (III, IV and V) are difficult to be cultured in vitro and the long lifespan of mature gametocytes allows them being transmitted from host to mosquitoes unless they are completely eliminated by gametocytocidal agents. To identify gametocytocidal compounds which are capable of killing late stage P. falciparum gametocytes, a high throughput gametocyte viability assay was employed. This assay uses oxidoreduction indicator, alamarBlue, as a general measure of metabolic activity of gametocytes. Within live cells, the nonfluorescent resazurin is reduced to resorufin, a bright red fluorescence dye. Fluorescence decreases upon treatment of gametocytocidal compounds. P. falciparum gametocyte (3D7 strain) was used in this study.
The 1536-well gametocycidal viability assay was based on the previous method of Tanaka et al. Stage III-V gametocytes were tested against three compound libraries, including 4265 compounds from NCGC pharmaceutical collection, 400 from Malaria Box library, and 550 from an internal collection of kinase inhibitors. Briefly, 2.5 ul/well incomplete medium was dispensed into each well of 1,536-well plates using the Multidrop Combi followed by 23 nl compound transferring using the NX-TR Pintool (WAKO Scientific Solutions, San Diego, CA). Then, 2.5 ul/well of gametocytes was dispensed with a seeding density of 20,000 cells/well using the Multidrop Combi. The assay plates were incubated for 72 h at 37C with 5% CO2. After addition of 5 ul/well of 2X AlamarBlue dye (Life Technologies, cat. no. DAL1100), the plates were incubated for 24 h at 37C with 5% CO2 and then were read in a fluorescence detection mode (Ex = 525 nm, Em = 598 nm) on a ViewLux plate reader (PerkinElmer).
Background: Quantitative high-throughput screening tests each substance at several concentrations.
Take `NC[C@@H]1O[C@H](C23CC4CC(CC(C4)C2)C3)Cc2c1ccc(O)c2O`: the Potency was 1000 nM (active). As to `NCCCCCCCCCCN`, the max response was 2.17% (inactive). As for `CN(C)c1ccc(N=NS(=O)(=O)O)cc1`, the Potency was 35500 nM (active). With `NCC1OC(O[C@H]2[C@H](O)[C@@H](OC3C(O)C(N)CC(N)C3OC3OC(CO)C(O)C(O)C3N)O[C@@H]2CO)C(N)C(O)C1O` (stereo not given in full), the max response is 40.6% (inactive). Consider `NCCSSCCN`, for which the max response was 3.62% (inactive). Regarding `Cc1c(Nc2ncccc2C(=O)O)cccc1C(F)(F)F`, the max response is 18.5% (inactive).

As to `CO/N=C(\C(=O)N[C@@H]1C(=O)N2C(C(=O)O)=C(COC(C)=O)CS[C@H]12)c1csc(N)n1` (stereo in doubt), the max response was 12.7% (inactive). Turning to `Nc1nc(Cl)nc2c1ncn2[C@@H]1O[C@H](COP(=O)(O)OP(=O)(O)OP(=O)(O)O)[C@@H](O)[C@H]1O`, the max response is 20.1% (inactive).

As for `Cc1ccc(C(=O)c2ccc(CC(=O)O)n2C)cc1`, the max response is 39.2% (inactive). On to `NCCCCC(=O)O`, for which the max response was 12.2% (inactive). On the same count and under the same terms, in the case of `O=C(O)CC1CC(c2ccccc2)=NO1` (stereo not given) it was -4.91% (inactive). Consider `CCN(CC)c1ncnc2c1ncn2[C@@H]1O[C@H](COP(=O)(O)OP(=O)(O)C(Br)(Br)P(=O)(O)O)[C@@H](O)[C@H]1O`, for which the max response was -1.02% (inactive). Take `CC1(C)[C@@H](O)CC[C@]2(C)[C@H]3C(=O)C=C4[C@@H]5C[C@@](C)(C(=O)O)CC[C@]5(C)CC[C@@]4(C)[C@]3(C)CC[C@@H]12`: the max response is 6.32% (inactive) and -6.89% (inactive). Turning to `N.N.O=C(O)C1(C(=O)O)CCC1.[Pt]`, the max response is -4.37% (inactive). Same read-out and setting: in the case of `N#C/C(=C\c1c[nH]c2ccccc12)C(=O)c1ccc(O)c(O)c1` it was -1.71% (inactive); in that of `O=C(Nc1ccccc1)c1cc([N+](=O)[O-])ccc1Cl`, -5.62% (inactive). As to `CC1(C)S[C@@H]2[C@H](NC(=O)[C@H](NC(=O)N3CCN(S(C)(=O)=O)C3=O)c3ccccc3)C(=O)N2[C@H]1C(=O)O`, the max response is 9.5% (inactive). Regarding `COc1cc(SC)ccc1C(=O)N1CCC(Cc2ccccc2)CC1`, the max response is 12.7% (inactive). Turning to `[O-][n+]1ccccc1SSc1cccc[n+]1[O-]`, the Potency is 148 nM (active). As to `O=C(O)CCCC[C@@H]1CCSS1`, the max response is 7.49% (inactive).

Consider `C=CC(N)CCC(=O)O` (stereo not given), for which the max response was -1.49% (inactive) and -10.7% (inactive). As to `O=C(/C=C/c1ccccc1)NCCO`, the max response is 7.68% (inactive). With `COc1ccccc1CNCCCCCCNCCCCCCCCNCCCCCCNCc1ccccc1OC`, the Potency was 1000 nM (active). Regarding `CCCCCCCCCCCCCCCC(=O)OC(C)C`, the max response was 3.03% (inactive). In the case of `COc1ccc(-c2cc(=S)ss2)cc1`, the max response was 9.16% (inactive). Consider `C[N+]1(C)C2CC(OC(=O)[C@H](CO)c3ccccc3)CC1C1OC12` (stereo not given in full), for which the max response is -7.69% (inactive) and 8.7% (inactive). Turning to `O=C(O)c1cc([N+](=O)[O-])ccc1NCCCc1ccccc1`, the max response is 5.5% (inactive). Take `O=C(O)CC1CCCc2ccccc2C1O` (stereo not given): the max response was 12.4% (inactive). With `C[N+](C)(C)CCOP(=O)(O)OP(=O)([O-])OC[C@H]1O[C@@H](n2ccc(N)nc2=O)[C@H](O)[C@@H]1O`, the max response is 1.57% (inactive) and 1.8% (inactive) and 27.7% (inactive). As to `C=CCc1cccc(/C=N/NC(=O)CN2CCN(Cc3ccccc3)CC2)c1O`, the Potency was 29600 nM (active).

On to `Cc1ccc(C(=O)O[C@H](C(=O)O)[C@@H](OC(=O)c2ccc(C)cc2)C(=O)O)cc1` (tested in a mixture with another compound), for which the max response was -5.55% (inactive). The same measure, in the same setting: in the case of `CO/N=C(\C(=O)N[C@@H]1C(=O)N2C(C(=O)O)=C(COC(C)=O)CS[C@H]12)c1csc(N)n1` it was 5.62% (inactive). In the case of `CCCN(CC1CC1)c1nc(C)nc(Nc2c(Cl)cc(Cl)cc2Cl)c1Cl`, the max response is 18.2% (inactive).

As to `c1ccc(CCNc2nc(-c3ccccc3)cs2)cc1`, the max response is -4.46% (inactive).

Consider `Cc1cc(NC(=O)Nc2ccc3c(ccn3C)c2)sn1`, for which the max response is 24.1% (inactive).

In the case of `CN1CCc2ccccc2Cc2[nH]c3ccccc3c2CC1`, the max response is -0.861% (inactive).

On to `C=CCCCCCCCCC(=O)O`, for which the max response is 8% (inactive).

On to `O=C(O)Cc1cccc(-c2cc(CCCCCCc3ccc(O[C@H]4O[C@H](CO)[C@@H](O)[C@H](O)[C@@H]4O)c(-c4cccc(CC(=O)O)c4)c3)ccc2O[C@H]2O[C@H](CO)[C@@H](O)[C@H](O)[C@@H]2O)c1`, for which the max response is 36.1% (inactive). Turning to `CC(C)NC[C@@H](O)c1ccc(O)c(O)c1`, the max response was 19.2% (inactive).

Regarding `CO[C@@]1(NC(=O)Cc2cccs2)C(=O)N2C(C(=O)O)=C(COC(N)=O)CS[C@@H]21`, the max response is -0.875% (inactive) and -15% (inactive).

These data come from PubChem BioAssay (NCATS).
